This is part of a sample that, as a whole, favours compounds with a hit. Of some 83,000 tested, about 20% had one in any assay.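 Single-dose data. Exposure time 48 hours. Values below 10 considered active.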 Values without a mark were called inactive. The source made the active and inactive calls.

The test system of the assay is SF-295 CNS. Kind of assay: NCI-60 one-dose screen, 48 h (100 = growth as untreated, 0 = no growth, -100 = all killed). Conditions: 10 µM.
`C=CC(=O)OCCCCCCCC`: the growth is 104%.
The result for `CCOC(=O)CNN` reads 102%; that for `NNc1ccccc1C(=O)O`, 114%; that for `CCOC(=O)C1=C(Nc2ccc(Br)cc2)C(=O)N(CC)C1`, 87%.
With `Cc1cc(C(O)(c2ccc(Nc3ccccc3)cc2)c2ccc(Nc3ccc(S(=O)(=O)O)cc3)cc2)ccc1N` (stereo not given) the figure was 5.34% (active).
The result for `CC1(c2ccccc2)NC(=O)NC1=O` (stereo not given) reads 119%.
`C=CC[N+](C)(C)C`: the growth is -10.9% (active).
On to `O=C1N(C[P+](c2ccccc2)(c2ccccc2)c2ccccc2)CCCN1C[P+](c1ccccc1)(c1ccccc1)c1ccccc1`, for which the growth is 96.4%.
For `Brc1cnc2ccccc2c1`, the growth is 101%.
Turning to `Nc1ccc(N)c([N+](=O)[O-])c1`, the growth is 108%.
As to `CSC[C@H](NC(=O)COc1cccc2cnccc12)C(=O)NC(Cc1ccccc1)C(O)C(=O)N1CSC[C@H]1C(=O)NC(C)(C)C` (stereo not given in full), the growth is 97.4%.
Take `OC(c1ccccn1)C(O)c1ccccn1` (stereo not given): the growth is 118%.
Consider `CCNCCCCNCCCCNCCCCNCCCCNCC`, for which the growth is 62.3%.
With `NC(=S)CN1CCOCC1`, the growth was 131%.
The result for `CC(C)=CC(=O)OC(=O)C=C(C)C` reads 111%.
With `COc1ccc(C(O)c2ccccc2)cc1` (stereo not given) the figure was 102%.
With `N#CC(=Nc1cccc(F)c1)C1=C(O)c2ccccc2C1=O` the figure was 82%; with `COC(=O)c1ccc(NC(=O)CCl)cc1`, 69.3%.
Turning to `O=C(O)CCC(NC(=O)OCc1ccccc1)C(=O)O` (stereo not given), the growth was 102%.
Consider `Cc1cc(C)cc(NCCC#N)c1`, for which the growth is 103%.

The values above are taken from PubChem BioAssay (NCI).
